The structures appear in SMILES notation. In all, about 2,400 compounds went through this assay and about 40 (2%) were called active. Not shown: some 1% with an inconclusive outcome.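 Rule for the calls: active = inhibition at or above 60%; inconclusive = inhibition from 0% up to below 60%; inactive = no inhibition observed.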 The list comes from a sample in which actives are over-represented; it also holds similar structures and randomly drawn compounds.

This test is described as follows: qHTS Assay for Small Molecule Inhibitors of Mitochondrial Division or Activators of Mitochondrial Fusion: Hit Validation in Malachite Green Assay.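 For inhibition: plate controls were DMSO wells with GTPase for no effect and protein-free buffer wells for full effect.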 As to conditions: purified GTPase, malachite green phosphate release, A650; hits give high values. From the text:
The budding yeast S. cerevisiae is a powerful system to study mitochondrial fusion. Unlike other organisms, yeast cells without functional mitochondrial DNA (mtDNA) can be propagated and studied as long as they maintain a mitochondrial compartment and are provided with a fermentable carbon source. When mitochondrial fusion is blocked in yeast, mitochondrial tubules rapidly fragment and division continues unopposed. Under conditions where fusion is compromised in mammalian cells, nearly identical changes in mitochondrial structure have been observed. Thus, these findings indicate that steady state mitochondrial structure in cells is a characteristic and specific indicator of fusion activity. Mounting evidence has pointed to a connection between mitochondrial dynamics and apoptosis in mammalian cells. These studies indicate that in mammalian cells mitochondrial dynamics are more integrated into cellular processes than in yeast cells and have evolved not only to distribute the organelle but also to aid in the regulation of cellular homeostasis. Mitochondrial fusion proteins attenuate apoptosis by inhibiting the release of cytochrome c from mitochondria, in part by controlling cristae structures. Thus, small molecules that inhibit mitochondrial fusion may promote apoptosis and potentially act as novel chemotherapeutics and stimulation of apoptosis has become an attractive target of anti-cancer therapies. To identify inhibitors of mitochondrial division, we exploit the growth phenotypes of mitochondrial fusion-defective mutants. The temperature sensitive fusion alleles, such as fzo1-1 and mgm1-5, cause mitochondrial membranes to fragment in cells under non-permissive conditions and cells lose mtDNA, and are unable to grow in the presence of non-fermentable carbon source glycerol. Inhibiting mitochondrial division rescues growth. The hits were tested by the assay provider in a malachite green assay. NIH Chemical Genomics Center [NCGC] NIH Molecular Libraries Probe Production Centers Network [MLPCN] MLPCN Grant: MH081279 Assay Submitter (PI): Jodi M. Nunnari
Malachite Green Reagent Malachite Green carbinol base- Aldrich 229105 Ammonium molybdate - Sigma A7302 For 100 mL Malachite Green reagent in 1N HCl 16 mL conc. HCL + 32 mL H20 = 48 mL 4N HCl 34 mg malachite green base into 40 mL 1N HCl (10 mL 4N HCl + 30 mL H20) 1 g ammonium molybdate in 15 mL 4N HCl Mix Solutions together. Bring up to […] with H2O. Filter using a 0.2 um tissue culture filter unit (has plastic bottle attached) store at 4 masculine C. (Avoid Glassware/Plastics washed in detergent. Mix solutions in 50 mL conical vials.) For 20 uL reaction volume 1.0 uL Test Drug or DMSO: Added first to each well […]: 25 mM Hepes/Pipes pH 7.0 (H/P) 2.0 uL: 50 mM MgCl2 (final 5mM) 2.32 uL: 1 M NaCl (with contributing protein salt, Final = 150mM) 13.4 uL per reaction. Can be mixed in larger volume (Mini Master Mix) 1.6 uL: Protein 7.5 uM or Protein Freezing Buffer. (Final = 0.6uM) After Protein Added to mini Master Mix, 15ul Total Master Mix added to each well with drug. 4 uL: 500 uM GTP (Final = 100uM), Dilute with 25 mM H/P, store on ice. 20 uL Total Volume Make Master Mix: (Calculate desired reactions and add a few for multi-channel pipetting volume). Multiply the number of desired reactions by 13.4 uL for total Mini Master volume. Multiply the number of desired reactions by 1.6 uL for total Protein volume. Mix, and keep on ice until added to wells. Add 15 uL of Master Mix to each reaction well, incubate with drug for 10 min. For Positive (No Drug) controls add 15 uL Master Mix to wells with only 1 uL DMSO. Make PFB (Protein Freezing Buffer) (no Protein) Master Mix. Multiply the number of desired reactions by 13.4 uL for total Mini Master volume. Multiply the number of desired reactions by 1.6 uL for total PFB volume. Mix, and keep on ice until added to wells Add 10 uL of PFBMaster Mix to each Phosphate Standards well, and 15 uL to each negative control well with DMSO. […]
A general note: Quantitative high-throughput screening tests each substance at several concentrations.
In the case of `O=C(COc1ccc(F)cc1Br)Nc1ccccc1N1CCOCC1`, the inhibition result is “inactive”.
Take `CCN(CC(=O)Nc1cc(S(=O)(=O)N2CCCCC2)ccc1Cl)Cc1ccccc1`: the inhibition entry is “inactive”.
To `Cc1cccn2c(=O)c(/C=C(\C#N)C(=O)NCc3ccco3)c(N3CCCCC3)nc12` belongs “inactive”; to `Cc1c(NC(=O)c2cccs2)cccc1-c1nc2ccccc2s1`, 85.9% (active); to `Cc1cc(=O)oc2c(C(=O)/C=C\c3cccs3)c(O)ccc12`, “inactive”.
On to `N#Cc1c(NC(=O)C2CC2)sc2c1CCCCC2`, for which the inhibition result is “inactive”.
Then `CCN(CC)C(=O)CSc1nc2cc3c(cc2c(=O)n1CCCCCC(=O)NCc1ccc(OC)cc1)OCO3`, with “inactive”.
To `CCCCCn1c(SCCC(C)C)nc2c1c(=O)[nH]c(=O)n2C` belongs 96.1% (active); to `COc1ccc(Nc2ncc(C(=O)N3CCN(Cc4ccccc4)CC3)c3ccccc23)cc1`, “inactive”.
To `Cc1ccc(S(=O)(=O)NC23CC4CC(CC(C4)C2)C3)cc1` belongs “inactive”; to `O=c1oc2cc(O)c(Cl)cc2c2ccccc12`, “inactive”; to `Cc1ccc(NCc2n[nH]c(=S)n2-c2cccc(Cl)c2)cc1`, “inactive”.
On to `O=C(Nc1ccc(N2CCOCC2)c(S(=O)(=O)Nc2ccccc2Cl)c1)c1ccccc1`, for which the inhibition entry was “inactive”.
Then `COc1ccc(C(=O)Nc2nc(-c3cccs3)cs2)cc1`, with “inactive”.
Then `O=C(Oc1c(Cl)cc(Cl)c2cccnc12)c1ccco1`, with 67.8% (active); and `Cc1nc(NCc2ccccn2)c2c3c(sc2n1)CCCC3`, with “inactive”.
Then `Cc1c(Cl)cccc1Nc1nc(N)nc(CSc2nc3ccccc3s2)n1`, with “inactive”; and `O=C(Nc1ccc(Cl)c(-c2nc3ccccc3[nH]2)c1)c1ccc2c(c1)OCO2`, with “inactive”.
As to `O=C1/C(=C\c2ccc(O)c(O)c2)SC(=S)N1Cc1ccccc1`, the inhibition is 94.2% (active).
Then `COCc1nc2sc3c(c2c(=O)[nH]1)CCCC3`, with “inactive”.
Then `Cn1c2ccccc2c2c(C(=O)N3CCN(c4ccccc4)CC3)cn(C3CCCC3)c(=O)c21`, with “inactive”; and `CCOC(=O)c1c(NC(=O)COC(=O)Cn2cnc3ccccc32)sc2c1CCC(C)C2` (stereo not drawn), with “inactive”.
For the molecule `Cc1nc(CS(=O)(=O)c2ccc(Cl)cc2)cc(Sc2ccccc2Cl)n1`, the inhibition result was “inactive”.
For the molecule `COCCCNc1nc2ccccc2nc1NS(=O)(=O)c1cccc(Cl)c1`, the inhibition result is “inactive”.
Then `COc1cc(OC)cc(-c2c(-c3cccs3)c3cc(-c4ccn[nH]4)ccc3n2C)c1`, with “inactive”; and `CC1=C(C(=O)OCc2ccccc2)C(/C=C/c2ccccc2)NC(=S)N1` (stereo not drawn), with “inactive”; and `O=C(c1cn(Cc2ccccc2)nc1-c1ccc(Cl)cc1)N1CCN(c2ccccn2)CC1`, with “inactive”.
Then `Oc1c(Cl)cc(Cl)c2cccnc12`, with 86% (active); and `CS/C(=N\S(=O)(=O)c1cccs1)Nc1ccc(Br)cc1F`, with “inactive”.
Then `O=C(Nc1cccc(-c2nnc(-c3ccccc3)o2)c1)c1ccc(Br)o1`, with “inactive”; and `O=C(/C=C/c1ccccc1Cl)c1ccc[nH]1`, with “inactive”; and `COc1cccc(C(=O)NC2CCN(C(=O)N3c4ccccc4Sc4ccccc43)CC2)c1`, with “inactive”.
As to `Cc1nc(CS(=O)(=O)c2ccccc2)cc(Sc2ccc(Cl)cc2Cl)n1`, the inhibition result was “inactive”.
To `CCSc1nnc(NC(=O)c2ccccc2C)s1` belongs “inactive”; to `O=[N+]([O-])c1ccccc1SN(Cc1ccccc1)c1ccccn1`, “inactive”; to `Nc1c(-c2ccccc2)c(CSc2nc3ccccc3[nH]2)nn1-c1ccc(Cl)cc1`, “inactive”.
Take `Cc1ccccc1N=C(NOCc1ccccc1)c1nonc1N`: the inhibition entry was “inactive”.
Then `CCCCNC(=O)N1CCN(C(c2ccccc2)c2ccccc2)CC1`, with “inactive”; and `O=S(=O)(Nc1cccc2c1CCCC2)c1ccc(Cl)cc1`, with “inactive”; and `COc1ccc(-c2nn(-c3ccccc3)cc2/C=N/Nc2ccc3ccccc3n2)cc1OC`, with “inactive”.
To `O=C1C=C(c2cccc(Cl)c2)C[C@@H](c2ccc3c(c2)OCO3)C1` belongs “inactive”.
On to `Clc1ccc(-c2nnc3sc(Cc4cccs4)nn23)cc1`, for which the inhibition entry was “inactive”.
Then `O=c1c2ccccc2nc(/C=C/c2cccnc2)n1Cc1ccccc1`, with “inactive”; and `Cc1ccc(-c2nnc(NC(=O)c3ccco3)o2)c(C)c1`, with 74.4% (active); and `CCc1ccccc1N(CC(=O)NCCc1ccccc1)C(=O)CCC(=O)Nc1ccccn1`, with “inactive”.
As for `Cc1c(Cl)c([N+](=O)[O-])nn1Cc1ccc(C(=O)Nc2ccc(Cl)cn2)o1`, the inhibition result was “inactive”.
Then `O=C(N/N=C/c1cn(-c2cccs2)nc1-c1ccccc1)c1ccccc1Cl`, with “inactive”.
Then `C=CCSc1nc(N)c(C#N)c(-c2ccc(C)cc2)c1C#N`, with “inactive”.
Then `CN(CCOc1ccccc1)CC(=O)Nc1ccc([N+](=O)[O-])cc1Cl`, with “inactive”.
Consider `CCCCSc1nnc(-c2ccc(C)cc2)c2ccccc12`, for which the inhibition entry is “inactive”.
Then `Cc1cccc(C(=O)N(Cc2nc3ccccc3c(=O)[nH]2)C2CCCCC2)c1`, with “inactive”; and `N#Cc1c(NC(=O)c2ccc(Cn3cc(Br)cn3)o2)sc2c1CCCCCC2`, with 97.3% (active); and `O=C(CN1CCN(c2ccccn2)CC1)Nc1ccccc1`, with “inactive”.

The inhibition is the drop in the measured response relative to a control, in per cent.

Source of the values: PubChem BioAssay AID602289 (National Center for Advancing Translational Sciences (NCATS), 2012).
